Rows were chosen to be rich in hits. Some 18% of all compounds tested hit in one or more screens of this group.
TDP1 block: inhibitors of human tyrosyl-DNA phosphodiesterase TDP1 | Q9NUW8 | Potency, µM (series often up to 130 µM), for the others: at the highest dose activity change, negative = inhibition, usual class: inhibitors | recombinant TDP1, AlphaScreen DNA substrate cleavage | actives 0.28% (n = 350,000) | AID 485290; note: potency is the fitted concentration of half-maximal effect; nearly all actives have a fitted effect of over 40% in size
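Steps: enzyme plus compound, 15 min RT; add biotin/phosphotyrosine-FITC oligonucleotide (15 nM final), react 5 min; add donor/acceptor beads (10 ug/ml final), 10 min; read AlphaScreen. Tdp1 at 1 nM final.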
Six1-Eya2 inh: inhibitors of human Six1/Eya2 interaction. actives 0.56% (n = 360,000). AID 651725. activity change, % (no concentration beside the values). Q15475+O00167. AlphaScreen GST-Six1/His-Eya2 binding, biochemical; active compounds read low; in the data active = activity change below about -65%; inconclusive = mostly about -30% to -63%
Target sequence (O00167 whole entry, looked up): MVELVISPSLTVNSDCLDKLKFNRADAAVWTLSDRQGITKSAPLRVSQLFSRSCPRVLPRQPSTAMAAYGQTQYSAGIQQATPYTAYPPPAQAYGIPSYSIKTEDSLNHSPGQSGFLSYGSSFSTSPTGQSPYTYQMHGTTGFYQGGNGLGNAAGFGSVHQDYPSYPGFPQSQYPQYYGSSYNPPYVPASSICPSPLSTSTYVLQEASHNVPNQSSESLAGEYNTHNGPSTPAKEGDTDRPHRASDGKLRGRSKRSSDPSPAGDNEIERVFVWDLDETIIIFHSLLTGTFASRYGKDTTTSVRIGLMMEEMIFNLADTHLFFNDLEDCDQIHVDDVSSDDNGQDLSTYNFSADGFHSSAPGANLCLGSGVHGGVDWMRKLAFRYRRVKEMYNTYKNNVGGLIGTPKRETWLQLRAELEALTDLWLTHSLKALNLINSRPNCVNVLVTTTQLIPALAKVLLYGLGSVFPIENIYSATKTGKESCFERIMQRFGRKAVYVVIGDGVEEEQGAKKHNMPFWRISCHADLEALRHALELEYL
Target sequence (Q15475 whole entry, looked up): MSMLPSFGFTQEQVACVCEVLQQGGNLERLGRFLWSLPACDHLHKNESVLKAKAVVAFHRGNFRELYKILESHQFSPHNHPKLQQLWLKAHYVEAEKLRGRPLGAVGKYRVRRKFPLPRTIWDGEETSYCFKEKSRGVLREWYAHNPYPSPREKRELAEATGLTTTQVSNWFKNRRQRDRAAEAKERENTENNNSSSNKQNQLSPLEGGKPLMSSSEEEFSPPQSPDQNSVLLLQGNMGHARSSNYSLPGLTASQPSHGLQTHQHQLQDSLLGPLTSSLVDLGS
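Six1/Eya2 binding was read as AlphaScreen signal after compounds were pinned into GST-Six1 plus His-tagged Eya2 (5X stock 250/500 nM) in pH 8.0 Tris/NaCl/TCEP buffer, beads added, then incubated 1 h, 37 C, dark.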
CtBP-E1A blk: blocks the CtBP interaction with E1A; activity change, % (test concentration not listed); AID 651724; AlphaScreen GST-E1A/His-CtBP binding, 1536-well; active compounds read low; actives 0.49% (n = 340,000); in the data active = activity change below about -65%; inconclusive = mostly about -30% to -63%
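AlphaScreen with 125 nM GST-E1A and 125 nM His-CtBP (5X stocks) in Tris pH 8.0, 300 mM NaCl, BSA, Tween 20, TCEP. Compounds preincubated 2 h at 37 deg C, then glutathione donor/nickel acceptor beads added for 1 h at 37 deg C in dark.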
TDP1 cell CPT: DT40-hTDP1 cell growth loss with CPT. chicken DT40 Tdp1-/-;hTDP1 cells + 20 nM CPT, ATP luminescence, 48 h. Potency, µM (doses to about 46.2 µM), without a hit: at the top dose activity change, negative = growth inhibition, hits mostly inhibitors. actives 12% (n = 420,000). AID 686979; note: potency is the fitted concentration of half-maximal effect; nearly all actives have a fitted effect of over 55% in size
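Chicken DT40 Tdp1-/- cells complemented with human TDP1, 400 cells/well, exposed to compounds plus 20 nM camptothecin for at least 48 h at 37 C; viability read as ATP content by CellTiter-Glo luminescence.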
IL1B secr inh: inhibitors of inflammasome signaling (IL-1 beta secretion). THP-1 LPS/ATP IL-1B secretion, AlphaLISA, 16 h; active compounds read low. activity change, % at 57.5 µM. actives 4.7% (n = 360,000). AID 743279; in the data active = activity change below about -50%; inconclusive = mostly about -30% to -49%
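THP-1 cells pretreated 1 hr with compounds (up to 57.5 uM final), then stimulated with LPS (250 ng/mL final) plus ATP (1.25 mM final); secreted IL-1B measured by AlphaLISA after 16 hr, decreased signal indicating inhibition.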
DT40 TDP1 no CPT: qHTS for Inhibitors of human tyrosyl-DNA phosphodiesterase 1 (TDP1): qHTS in cells in absence of CPT | DT40 Tdp1-/- hTDP1 cells, no CPT, ATP luminescence, 48 h | Potency, µM (top dose mostly 46.2 µM), without a hit: at the highest dose activity change, negative = growth inhibition, usual class: inhibitors | actives 15% (n = 420,000) | AID 686978, 2013; note: potency is the fitted concentration of half-maximal effect; nearly all actives have a fitted effect of over 55% in size
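DT40 Tdp1-/-;hTDP1 cells, no CPT (DMSO vehicle only), 400 cells/well; compounds pin-transferred; ≥48 hr, 37 °C; CellTiter-Glo 30 min RT dark, luminescence read.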
Starred values were filed as active, the others as inactive; u = inconclusive; x = not tested or not shown; [ ] = dose if it differs, or a comment. Unless noted, calls come from the whole dose curve; as a rule, active = well fitted curve in the direction sought with a large enough effect; inconclusive = small, poorly fitted or top-dose-only effect, or another doubt; inactive = no such curve, though single readings can be large; an effect the other way counts as inactive or inconclusive. % is set by controls: 0 for no effect and ±100 for the full control effect.

SMILES	TDP1 block	Six1-Eya2 inh	CtBP-E1A blk	TDP1 cell CPT	IL1B secr inh	DT40 TDP1 no CPT
Cc1cc(NCCCN2CCOCC2)n2nc(C)c(-c3ccc(F)cc3)c2n1	3%	-15	-16	u	-57*	16µM*
Cc1ccc(-c2c(C(=O)O)c3ccccc3[nH]c2=O)cc1	x	6	x	13%	32	0%
COc1ccccc1NS(=O)(=O)c1cccc(NC(=O)Nc2ccccc2)c1	4%	-6	0	u	-79*	15µM*
Cc1ccc(NC(=O)c2ccc(NCCCN3CCC(C)CC3)c([N+](=O)[O-])c2)c(C)c1	x	-3	x	u	u	16µM*
CN(C)C(=O)c1cccn1-c1ncc(C(F)(F)F)cc1Cl	6%	5	7	2%	35	4%
CCOC(=O)CC1CCCCN1C(=O)c1cc(COc2cccc3cnccc23)on1 (stereo unspecified)	5%	-1	x	1.6µM*	-12	3.7µM*
CCC(C)n1c(SCC(=O)Nc2ccccc2C(=O)OC)nc2ccsc2c1=O (stereo unspecified)	-5%	x	x	16µM*	x	18µM*
COc1ccc(CCNC(=O)C2CC3Cn4c(nc5ccccc54)C3N2Cc2ccccc2)cc1 (stereo unspecified)	x	0	5	u	21	18µM*
Cc1c([N+](=O)[O-])c([N+](=O)[O-])nn1CC(=O)NCCc1ccccc1	3%	3	0	-3%	-90*	7%
Nc1ccc2nc(SCC(=O)N3CCOCC3)sc2c1	-6%	21	19	3%	36	-21%
Cc1ccc(S(=O)(=O)Nc2ccc(N(C)C)cc2)cc1	5%	-19	-18	-24%	-21	u
COc1ccc(Nc2cc(C)c3cc([N+](=O)[O-])ccc3n2)cc1	x	-19	x	u	-21	u
CN(Cc1nc2ccc(Cl)cc2[nH]1)Cc1nc(-c2cnccn2)no1	4%	5	-1	-13%	4	1%
COCc1cc(=O)[nH]c(Nc2nc3ccc(C)cc3o2)n1	13%	-84*	-87*	4.6µM*	-19	4.6µM*
CCC(=O)Nc1ccc(-c2nnc(SCC(=O)N3CCCCC3)n2C)cc1	7%	1	4	0%	7	-2%
O=[N+]([O-])c1cc(F)cc(F)c1Nc1ccc(F)cc1	x	u	-67*	-20%	-1	-5%
C#CCSc1nc(=O)c2cccnc2n1-c1ccc(C)cc1	1%	-2	-15	5.2µM*	26	5.8µM*
O=C(C1CC1)N1CCN(Cc2ccccc2)CC1	x	4	1	0%	24	-5%
COc1ccc(N2CC(NC(=O)C3CCCC3)CC2=O)cc1 (stereo unspecified)	-3%	x	x	4%	x	-13%
CC1CCCC(NC(=O)COC(=O)Cc2ccc(Br)cc2)C1C (stereo unspecified)	3%	49	6	1%	2	5%
CC1=C(c2ccccc2)C(O)(c2ccccc2)C(C)C1=O (stereo unspecified)	x	6	0	16µM*	57	16µM*
Cc1ccc(OCC(=O)Nc2ccc3nc(SCC(=O)N4CCCC4)sc3c2)cc1C	8%	x	x	-95%	x	23µM*
COc1ccnc(NCc2cccc(C(F)(F)F)c2)c1C#N	5%	5	5	12%	-9	-5%
